C2C12 statin = protects C2C12 myotubes from simvastatin toxicity. ATP luminescence, 48 h; scaled: DMSO 0, geranylgeraniol control 100. rescue of ATP level, % at 7.49 µM. actives 0.78% (n = 330,000). AID 602340;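 active = mean ATP rescue above about 67%, or every replicate alone reaching that limit, limit read from the data, passing the limit was not always enough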;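 note: myotubes were challenged with 10 µM simvastatin during compound exposure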
F508del corr = correctors of CFTR F508del function in bronchial epithelial cells | CFBE cells, YFP halide quenching; stimulated with forskolin plus potentiator P3; % fluorescence drop versus neutral controls | activity (quench increase), % at 7.58 µM | actives 0.36% (n = 350,000);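 active = mean added fluorescence quench of at least 8% versus neutral control, with both replicates also reaching 8%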;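 note: cells transiently co-express mutant CFTR-F508del with the halide-sensitive YFP; corrector assay measuring rescue of mutant channel to the surface after 24 h compound exposure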
ARNT TACC3 PPI = disruptors of human ARNT/TACC3 interaction; AlphaScreen His-ARNT PAS-B/GST-TACC3 binding, luminescence; TACC3 fragment carries E629A point mutation; inhibition, % at 9.99 µM; actives 0.66% (n = 390,000); AID 623870;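 active = mean inhibition of replicates at least 50% and at least half of replicates each reaching 50%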;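 note: 0% = complete ARNT plus TACC3 wells and 100% = ARNT alone without TACC3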
PglD DTNB = blocks C. jejuni PglD acetyltransferase activity; purified PglD enzyme, DTNB colorimetric CoA detection; inhibition, % at 12.5 µM; actives 0.098% (n = 360,000); AID 602405; in the data active = inhibition above about 16%, passing the limit was not always enough
* marks the source's active call; other numbers are inactive results; · = no result shown; + = active, no number. In the library only some 1.4% were active in any assay of this set; here they are far more common.

SMILES	C2C12 statin	F508del corr	ARNT TACC3 PPI	PglD DTNB
COc1cc(-c2noc(-c3ccccc3C(=O)NCc3ccco3)n2)cc(OC)c1OC	100*	·	-11	-11
O=C(C[C@H]1C[C@@H]2c3cc(NC(=O)CC4CC4)ccc3O[C@@H]2[C@H](CO)O1)NCc1ccc2c(c1)OCO2	7	-1	·	5
COc1cccc(-c2nnc(SCC(=O)N3CCCc4ccccc43)o2)c1	98*	·	-9	5
CCn1c(CN2c3ccccc3Sc3ccccc32)n[nH]c1=S	86*	3	-8	5
CCOc1ccc(-c2noc(CCC(=O)NC)n2)cc1OCC	95*	·	-10	3
O=C(CSc1nc2c(sc3ccccc32)c(=O)n1Cc1ccco1)NCC1CCCO1 (configuration not stated)	95*	·	-11	1
C[C@@H]1CCCCO[C@@H](CN(C)S(=O)(=O)c2cn(C)cn2)[C@H](C)CN([C@H](C)CO)C(=O)c2cc(NS(=O)(=O)c3ccccc3)ccc2O1	·	2	-1	-1
CCCCNC(=O)c1ccc(CS(=O)(=O)c2cccc(C(F)(F)F)c2)o1	144*	·	-5	7
C[C@H](CO)N1C[C@H](C)[C@@H](CN(C)C(=O)Nc2ccc3c(c2)OCO3)Oc2c(NC(=O)CCCCCC(=O)Nc3ccccc3N)cccc2C1=O	-34	1	4	1
Fc1ccc(CSc2ncnc3nc[nH]c23)cc1	158*	-4	-1	-5
CCCC(=O)N(Cc1cc2cc(C)ccc2[nH]c1=O)c1ccccc1OC	76*	·	·	-2
C/C(O)=c1/c(=O)nc2cccc3c2=c1c1ccccc1c3=O	-11	3	46*	-3
CC(=NNC(=O)c1ccncc1)c1ccc2ccccc2c1O	·	25*	2	·
O=C(CSc1cccc2cccnc12)Nc1cc(C(=O)O)cc(C(=O)O)c1	7	3	68*	0
CC(C)NC(=O)N(C)C[C@H]1Oc2ncc(C#Cc3ccc(F)cc3)cc2C(=O)N([C@@H](C)CO)C[C@H]1C	9	-1	-2	-5
COc1ccc2c3c(n(C)c2c1)[C@@H](CO)N(C(=O)CC1CC1)CC31CCN(C(=O)NC(C)C)CC1	·	3	·	·
N#Cc1ccc(-c2ccc([C@@H]3[C@@H](CO)N4C(=O)CN(C(=O)C5CCC5)C[C@@H]34)cc2)cc1	·	2	·	·
COc1cc(OC)c(C(=O)OCC(=O)Nc2nnc(-c3ccccc3)o2)cc1OC	-9	3	85*	-2
C[C@@H]1CCCCO[C@H](CN(C)CC2CC2)[C@H](C)CN([C@@H](C)CO)C(=O)c2cc(NC(=O)c3ccncc3)ccc2O1	-1	-1	2	-3
C[C@H]1CN([C@@H](C)CO)C(=O)c2cccc(NC(=O)c3cnccn3)c2O[C@@H]1CN(C)C(=O)Nc1ccccc1	-11	-2	9	0
C[C@@H]1CN([C@H](C)CO)S(=O)(=O)c2ccc(-c3cccnc3)cc2O[C@H]1CN(C)Cc1cncnc1	-8	0	2	18
CCNC(=O)C[C@@H]1CC[C@H]2[C@@H](COc3ccc(NC(=O)Nc4ccccc4C)cc3C(=O)N2C)O1	0	0	4	-3
O=C(Cc1ccncc1)NCC[C@H]1CC[C@@H](NC(=O)Nc2ccc(Cl)cc2)[C@H](CO)O1	-1	-1	4	0
CCn1c(=O)cc(SCC(=O)N2CCOCC2)c2ccccc21	19	·	1	-3
C[C@H](CO)N1C[C@H](C)[C@H](CN(C)Cc2ccc(C(=O)Nc3ccccc3N)cc2)Oc2ccc(NC(=O)Cc3cn(C)c4ccccc34)cc2C1=O	97*	0	-2	1
SMILES	C2C12 statin	F508del corr	ARNT TACC3 PPI	PglD DTNB
COc1ccccc1NC(=O)COC(=O)c1cnc(C)cn1	11	-3	·	7
C[C@@H]1CN([C@H](C)CO)C(=O)Cc2cc(NS(C)(=O)=O)ccc2O[C@@H]1CN(C)Cc1ccc(-c2ccccc2)cc1	95*	-1	3	-6
COc1ccccc1NC(=O)CCc1c(C)[nH]c(=O)c(C#N)c1C	97*	·	-2	0
COc1ccc2c(c1OC)c(=O)n1c3ccc(OC(C)C(=O)NCCN4CCOCC4)cc3c3ccnc2c31 (configuration not stated)	-16	5	9	-5
COc1ccc(Br)cc1/C=C/c1ccc2cccc(O)c2n1	68*	5	-1	-4
Cc1ccc(S(=O)(=O)N(C)C[C@H]2Oc3c(NC(=O)Nc4ccc(C(F)(F)F)cc4)cccc3C(=O)N([C@@H](C)CO)C[C@H]2C)cc1	17	0	-5	2
Cc1cccc(NC(=O)C2CCN(S(=O)(=O)c3cccc4nsnc34)CC2)n1	14	·	1	-4
CO[C@H]1CN(C)C(=O)c2ccc(NC(C)=O)cc2OC[C@@H](C)N(C(=O)Cc2ccccn2)C[C@@H]1C	-3	-1	-2	2
O=C(Nc1ccccc1)c1ccc(Br)c(S(=O)(=O)Nc2cccnc2)c1	·	·	1	·
COC(=O)C1=CN(c2ccc(OC)cc2OC)C(N)=C(C#N)C1c1ccccc1F (configuration not stated)	·	9.8*	·	·
c1ccc2c(c1)[nH]c1ccccc12	-2	-4	10	1
C[C@@H]1CN([C@H](C)CO)C(=O)Cc2cc(NC(=O)C3CCCCC3)ccc2O[C@H]1CN(C)Cc1ccc(-c2ccccc2)cc1	99*	-2	-11	0
O=C(Cc1ccccn1)NCC[C@H]1CC[C@@H](NS(=O)(=O)c2ccc(F)cc2)[C@@H](CO)O1	3	2	0	1
C=CCn1c(CNc2ccccc2)nnc1SCC(=O)N/N=C/c1ccc(O)cc1O	-3	·	58*	1
C[C@H](CO)N1C[C@H](C)[C@@H](CN(C)Cc2ccc(-c3ccccc3)cc2)Oc2ccc(NC(=O)Cn3cnnn3)cc2CC1=O	89*	-2	7	-1
CCC(c1nnnn1C1CCCC1)N1CCN(c2ccccc2F)CC1 (configuration not stated)	124*	·	0	·
C[C@@H]1CN([C@@H](C)CO)C(=O)c2cc(NC(=O)NC3CCCCC3)ccc2O[C@@H](C)CCCCO[C@H]1CN(C)S(=O)(=O)c1cn(C)cn1	·	0	-12	1
CN(C)C(=O)C[C@@H]1CC[C@@H]2[C@H](COC[C@H](O)CN2CC2CCOCC2)O1	24	4	-10	5
O=C(Nc1ccccc1)N1CCCCN2[C@H](CO)[C@@H](c3ccc(C#CC4CC4)cc3)[C@@H]2C1	·	-3	+	-2
O=C(Nc1nc(NC(=O)c2ccco2)n(-c2ccccc2)n1)c1ccccc1	94*	·	56*	1
NS(=O)(=O)c1ccc(CCNCC(=O)N2CCC(Cc3ccccc3)CC2)cc1	85*	0	-2	1
Cn1c(=O)[nH]c(=O)c2c1nc(CN1CCN(c3cccc(Cl)c3)CC1)n2CCc1ccccc1	92*	·	3	-11
Cc1cc(N2CCN(c3nnnn3-c3ccccc3)CC2)n2ncnc2n1	111*	·	6	5
COc1ccc2c3c(n(C)c2c1)[C@@H](CO)N(CC1CC1)CC31CN(C(=O)Nc2ccccc2)C1	·	-6	·	·
CC(C)c1ccc(NC(=O)CN(Cc2ccccc2)S(C)(=O)=O)cc1	10	·	24	1

Screens deposited in PubChem BioAssay by Broad Institute.
